Test results: PubChem BioAssay (NCATS)
Inconclusive results are not listed. Entries that show only a call come without a potency. Unmarked numbers belong to inactive results. The source made the active and inactive calls. The call rests on the fitted dose curve; in most records, active means well fitted inhibition curve with a large enough effect; inconclusive means small, poorly fitted or top-dose-only effect; inactive means no such curve, though single readings can be large or run the other way.

Target: Retinaldehyde dehydrogenase 3 (Homo sapiens) (UniProt P47895)
Assay: qHTS for Inhibitors of the Aldehyde Dehydrogenase Family (ALDH1A3) Primary screen (AID 2061315)
Settings: ALDH inhibition qHTS; series mostly up to 56 µM

Structure (SMILES)	activity change, negative = inhibition	Potency
CN(CC[C@H](N)CC(=O)N[C@H]1C=C[C@@H](n2ccc(N)nc2=O)O[C@@H]1C(=O)O)C(=N)N	7.62% [at 11.2 µM]	
C=CCN1CCC2(C)c3cc(O)ccc3C[C@H]1[C@H]2C		inactive
CC[C@H]1C[C@H]2[C@@H]3CCC4=CC(=O)CC[C@@H]4[C@H]3CC[C@]2(C)[C@H]1O		inactive
C/C1=C/[C@@H](C)C/C=C/[C@H]2[C@@H]3O[C@]3(C)[C@@H](C)[C@H]3[C@H](Cc4c[nH]c5ccccc45)NC(=O)[C@]32C(=O)/C=C\C(=O)[C@@H]1O		inactive
CN1CCN(c2nc3ccccc3nc2Cl)CC1		inactive
COC1CC(O[C@H]2CC[C@@]3(C)C(=CCC4C3C(O)[C@@H](O)[C@]3(C)[C@@H](C(C)=O)CC[C@]43O)C2)OC(C)C1OC1CC(OC)C(OC2OC(C)C(O)C(O)C2O)C(C)O1 (some centres undefined)		inactive
C=C(C)[C@@H]1[C@H]2OC(=O)[C@H]1[C@]1(O)C[C@H]3O[C@]34C(=O)O[C@H]2[C@]14C		inactive
O=C(N[C@H]1N=C(c2ccccc2F)c2cccc3c2N(CC3)C1=O)c1cc2ccccc2[nH]1		inactive
COC(=O)C12C(=O)C(C)(O)C(=O)C1(C)C(C)=CC1C34CCC(OC3=O)C(C)(CO)C4CCC12C (centres undefined)		inactive
Oc1ccc2c(c1)C13CCCC[C@H]1[C@@H](C2)N(CC1CCC1)CC3		inactive
CC1=CC2/C=C(\C)CCC(O)C(O)/C=C/C(=O)OC23C(=O)NC(CC(C)C)C3C1C (centres undefined)		inactive
COCC(C(=O)OC1CC2CCC(C1)N2C)c1ccccc1 (centres undefined)		inactive
COc1ccc2c3c4n(c2c1)[C@@H](C=C(C)C)OOC(C)(C)C[C@@H]4N1C(=O)[C@@H]2CCCN2C(=O)[C@]1(O)[C@H]3OCC=C(C)C		inactive
CCCCCCC1C(=O)O[C@H](C)[C@H](NC(=O)c2cccc(NC=O)c2O)C(=O)O[C@@H](C)[C@@H]1OC(=O)CC(C)C (some centres undefined)		inactive
CC[C@@H](C)[C@H]1C(=O)O[C@H](C(C)C)C(=O)N(C)[C@@H](C(C)C)C(=O)O[C@H](C(C)C)C(=O)N(C)[C@@H](C(C)C)C(=O)O[C@H](C(C)C)C(=O)N1C		inactive
CC[C@@H]1C[C@H]2CC[C@H](O2)[C@H](C)C(=O)O[C@@H](C)C[C@@H]2CC[C@@H](O2)[C@@H](C)C(=O)O[C@H](C)C[C@H]2CC[C@H](O2)[C@H](C)C(=O)O[C@@H](C)C[C@@H]2CC[C@@H](O2)[C@@H](C)C(=O)O1		inactive
CO[C@@H]1[C@@H](O)[C@@H](O[C@H]2CC[C@]3(C=O)C4CC[C@]5(C)[C@@H](C6=CC(=O)OC6)CC[C@]5(O)[C@@H]4CC[C@H]3C2)O[C@@H](C)[C@H]1O[C@@H]1O[C@H](CO[C@@H]2O[C@H](CO)[C@@H](O)[C@H](O)[C@H]2O)[C@@H](O)[C@H](O)[C@H]1O (some centres undefined)		inactive
CN1C(=O)c2ccccc2NC(=O)C1Cc1ccccc1 (centres undefined)		inactive
C[C@@](O)(COc1ccc(C#N)cc1)C(=O)Nc1ccc(C#N)c(C(F)(F)F)c1		inactive
CC12CCC3C(CCC4(O)CC(O)CCC34C=O)C1(O)CCC2C1=CC(=O)OC1 (centres undefined)		inactive
CC1=C[C@H]2O[C@@H]3[C@H](O)[C@@H](O)[C@](C)([C@@]2(CO)C[C@@H]1O)[C@]31CO1		inactive
CNC(=O)c1cc(C#N)cc(C)c1NC(=O)c1cc(Br)nn1-c1ncccc1Cl		inactive
COC(=O)[C@@]1(C)C(=O)C=C[C@]2(C)c3c(O)cc(C(C)C)cc3[C@H](O)[C@@H](OC(C)=O)C12 (some centres undefined)		inactive
C=C1C(=O)OC2/C=C(\COO)CC/C=C(\COC(C)=O)CC(OC(=O)C(C)CC)C12 (centres undefined)		inactive
COC1CC(O[C@H]2CC[C@]3(C=O)C4CC[C@]5(C)[C@@H](C6=CC(=O)OC6)CC[C@]5(O)[C@@H]4CC[C@@H]3C2)OC(C)C1O[C@@H]1O[C@H](CO)[C@@H](O[C@@H]2O[C@H](CO)[C@@H](O)[C@H](O)[C@H]2O)[C@H](O)[C@H]1O (some centres undefined)		inactive
COc1cc2c(cc1OC)[C@@]13CCN4CC5=CCO[C@H]6CC(=O)N2[C@H]1[C@H]6[C@H]5C[C@H]43		inactive
C=C(C)C(=O)O[C@H]1[C@@H]2[C@H](C)C(=O)O[C@@H]2C[C@@H](C)[C@@H]2C=CC(=O)[C@]21C		inactive
CC(=O)C1CCC2C3CCC4C[C@@H](O)CCC4(C)C3CCC12C (some centres undefined)		inactive
CCCC[N+]1(C)[C@@H]2CC(OC(=O)[C@H](CO)c3ccccc3)C[C@H]1[C@@H]1O[C@@H]12 (some centres undefined)		inactive
